The full ranking holds about 33,000 sequences; the median of “E-score (-0.5 to 0.5)” is about -0.016, and the highest 2% start at about 0.31. What follows is part of a selection rich in the highest values, with near analogues and random picks from the rest.
target: Cst6 (UniProt P40535); assay: PBM E-score (8-mer binding enrichment) (E-score (-0.5 to 0.5)); higher = stronger / more preferred TF binding; details: protein concentration: 200 nM; construct: GST-DNA-binding domain
Method: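 Universal 'all 10-mer' protein binding microarrays (Agilent AMADID 015681) probed with GST-tagged S. cerevisiae TFs (full-length or DBD) made by in vitro transcription/translation (PURExpress), about 100-200 nM. Bound TF was detected with fluorescent anti-GST. Each ungapped 8-mer (which stands for itself and its reverse complement) is scored by the PBM enrichment score (E-score), a modified Wilcoxon-Mann-Whitney statistic from -0.5 to +0.5, computed with the Universal PBM Analysis Suite. Scale: above 0.35 generally sequence-specific binding.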

Chain of UniProt P40535 (P40535 whole entry, the tested form may be a part): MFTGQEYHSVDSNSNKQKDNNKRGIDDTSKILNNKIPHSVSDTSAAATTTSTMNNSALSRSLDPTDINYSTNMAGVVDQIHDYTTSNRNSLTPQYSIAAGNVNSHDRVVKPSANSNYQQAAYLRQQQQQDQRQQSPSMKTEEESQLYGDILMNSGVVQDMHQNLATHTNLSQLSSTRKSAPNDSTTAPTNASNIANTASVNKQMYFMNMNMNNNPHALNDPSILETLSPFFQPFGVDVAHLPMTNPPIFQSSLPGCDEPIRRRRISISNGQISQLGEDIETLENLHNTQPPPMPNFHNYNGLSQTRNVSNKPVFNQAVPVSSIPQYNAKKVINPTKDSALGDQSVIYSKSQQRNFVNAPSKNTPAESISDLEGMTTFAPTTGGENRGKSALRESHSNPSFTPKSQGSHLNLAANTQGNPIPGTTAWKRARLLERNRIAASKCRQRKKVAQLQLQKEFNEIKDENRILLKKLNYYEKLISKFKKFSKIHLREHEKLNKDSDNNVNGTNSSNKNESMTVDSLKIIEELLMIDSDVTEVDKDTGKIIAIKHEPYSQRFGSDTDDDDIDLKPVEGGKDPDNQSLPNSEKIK

| Sequence | PBM E-score |
| --- | --- |
| GGAATGAC | 0.255 |
| GATTAATA | 0.261 |
| GTGACTCA | 0.228 |
| CCAGTTCA | 0.0369 |
| AATGTCAA | 0.102 |
| ATAATGAG | 0.0695 |
| ATGACGTG | 0.491 |
| GACATCAC | 0.431 |
| CTGATGCA | 0.0731 |
| CATCTAGA | 0.019 |
| GCGATTAC | 0.184 |
| GACGTGAC | 0.394 |
| GCCGCCGA | 0.0801 |
| CCGTAATC | 0.0889 |
| CCGGCACG | -0.1 |
| GATAATTA | 0.322 |
| AGAAAGCT | 0.0476 |
| AGGAGCCT | -0.209 |
| AGGCGGCG | 0.204 |
| GGAAGAGA | -0.106 |
| CGACGGCG | 0.257 |
| AATTATGT | 0.304 |
| AGATGACT | 0.0398 |
| AATGATCT | 0.215 |
| CCAAGCCG | -0.182 |

| Sequence | PBM E-score |
| --- | --- |
| CTACCGTA | 0.0736 |
| GCGACTAA | 0.0201 |
| GGTGACGA | 0.463 |
| AATATATA | 0.239 |
| ACGGCTCG | 0.312 |
| TGGATCAA | 0.125 |
| GGTCGTCA | 0.272 |
| GACACGCC | 0.0155 |
| TCGCTCAA | -0.091 |
| ACCGACGG | -0.0433 |
| CCACGTCG | -0.196 |
| AGTATTTA | 0.171 |
| AAACTGAT | 0.0925 |
| ACAAGATA | 0.0758 |
| TCGCGCGA | 0.169 |
| TACGTAGA | 0.224 |
| CGCACGGC | 0.375 |
| CCTGTGGC | -0.117 |
| ACAATGAC | 0.336 |
| ACCTCCGT | -0.0629 |
| ATGACATC | 0.478 |
| GAGTCATA | 0.144 |
| ATGGTGAG | 0.0691 |
| ATATGCAC | 0.0769 |
| AAAGGGAG | -0.152 |

| Sequence | PBM E-score |
| --- | --- |
| CTGCGTTA | -0.204 |
| ACGTAAGG | 0.347 |
| GATGACCA | 0.101 |
| GGGAGTAC | -0.226 |
| AATATGTA | 0.211 |
| TCGTATAA | 0.145 |
| AGACGGCC | -0.214 |
| ACTGACGG | 0.105 |
| ACGTTTCT | -0.0531 |
| AATATTGG | 0.0316 |
| ACGGTGAG | -0.0622 |
| AAGATGAG | -0.0416 |
| ATGTCAAG | 0.235 |
| AATTAATG | 0.174 |
| CCGTGACG | 0.417 |
| GACGTAAA | 0.374 |
| AAAGCGGC | 0.151 |
| ACAGGGCG | 0.0932 |
| GATATGAC | 0.273 |
| GCAGTGAC | 0.17 |
| ATAATTAA | 0.322 |
| ATTCACAC | 0.134 |
| CTGCTTAC | 0.00293 |
| AGAAGTCA | 0.0402 |
| ACGTACGC | 0.229 |

| Sequence | PBM E-score |
| --- | --- |
| AGACGCAA | 0.0971 |
| TAGTACAA | -0.00017 |
| GGTCATAC | 0.151 |
| ATGACACA | 0.349 |
| GCACTGTA | -0.00858 |
| AGATTCAC | -0.122 |
| GTTGCCGA | 0.0213 |
| AAATTAGC | 0.153 |
| ACGTCAAT | 0.455 |
| CAAACGTC | 0.137 |
| TGCCATAA | 0.00753 |
| CAATGCGA | 0.136 |
| TTAATAAA | 0.307 |
| ATGTAATG | 0.394 |
| GAAAGGTC | -0.196 |
| AACGTAAT | 0.453 |
| ACGTCATA | 0.494 |
| AAATCCTA | 0.0429 |
| CATTGACG | 0.358 |
| GCGTGACA | 0.255 |
| AGTGACAT | 0.459 |
| TACTCCCA | -0.0234 |
| ACGCAATG | 0.24 |
| GGGTACCC | -0.239 |
| GACGTATA | 0.322 |

| Sequence | PBM E-score |
| --- | --- |
| GCACCAAA | 0.0915 |
| CACGCTAC | -0.134 |
| CTTCATAA | 0.182 |
| CAACGCCG | 0.191 |
| AAACGCAA | 0.254 |
| CGAACTAG | 0.0382 |
| AGTCAATC | 0.0291 |
| ACCGTCCA | -0.185 |
| AGCGTCAC | 0.332 |
| TATGCTAA | 0.0861 |
| CCTAATGC | -0.0866 |
| AGGATGTA | 0.0787 |
| AGGGCGGG | -0.0957 |
| CCAAAGCC | -0.0189 |
| CATGTAAC | 0.014 |
| GAATATAA | 0.111 |
| ACACTTAA | 0.105 |
| AGTTCCCG | -0.205 |
| GAGATGAC | 0.239 |
| GATAATAA | 0.098 |
| ACTCCTTC | -0.234 |
| CACCAAAC | 0.17 |
| CATAATAA | 0.267 |
| ATTAACGC | 0.0112 |
| GCCATCAA | -0.169 |

| Sequence | PBM E-score |
| --- | --- |
| CAGGCTAC | -0.249 |
| GTTACGTA | 0.46 |
| GCGCCAAA | -0.042 |
| CGCTGACG | 0.384 |
| ACGCCAAT | 0.223 |
| AGCTATGA | 0.101 |
| CACTTACG | 0.351 |
| ATAATGTA | 0.203 |
| AAATGATT | 0.294 |
| GGACGTCA | 0.468 |
| GTGATGTA | 0.465 |
| CCTAATAA | 0.00168 |
| CCGGCGCG | -0.0219 |
| CGGTGACG | 0.476 |
| TCAGCGCA | -0.176 |
| TCTTCACA | 0.113 |
| CATTCTGC | 0.0305 |
| TACTAATA | 0.222 |
| AACAATAA | 0.204 |
| AAGGCGTA | 0.0577 |
| GTGACGTA | 0.496 |
| GCATTCGA | -0.00988 |
| GTAATCTA | 0.345 |
| CCGGCGCC | 0.14 |
| AACACCTC | -0.0672 |

| Sequence | PBM E-score |
| --- | --- |
| ATGTTGGC | -0.0418 |
| ATTAAGCG | 0.108 |
| GTATGTAA | 0.282 |
| CCGGCTCG | -0.128 |
| CTAGTGCC | -0.125 |
| CACGCTGC | -0.246 |
| CGTGACTC | -0.1 |
| ACCGTGAC | 0.291 |
| GGCGTCCC | -0.225 |
| GAGCTAAA | -0.0615 |
| ACGCTATC | 0.093 |
| ACGTATAC | 0.307 |
| ATTCAGTA | 0.164 |
| CTCCCTGC | -0.218 |
| CTCCGCAC | -0.0765 |
| CTACATCA | 0.302 |
| ACGACGTC | 0.218 |
| TTCTGCAA | 0.138 |
| GGTCAACC | -0.0743 |
| CCTGCTTA | -0.0696 |
| CTATGTCC | -0.152 |
| GTTGACGA | 0.192 |

— the supplement of paper PMC3334620
